Experimental data taken from PubChem BioAssay AID1159580 (chemical genetic matrix, 2015).
The whole screen tested about 5,500 compounds, of which about 2,000 (36%) were called active. Roughly 18% stayed inconclusive and do not appear here. The list shows a part of the results. A number with no mark means an inactive call. Cut-off read from the data, not from the text of the source: active = normalized growth mostly below about 0.91 (no sharp cut-off); inconclusive = no clear call, values can overlap the other calls; inactive = mostly above about 0.92.

Assay: chemical genetic growth profiling, strain panel (AID 1159580);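 note: tested at 20 µM; growth read once vehicle control cultures reached saturation at 30 °C; 1 = growth at the plate median or of vehicle wells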
Conditions: growth OD
[1] = S. cerevisiae deletion strains, locus YDL101C, strain DUN1, stronger effect = lower value
[2] = S. cerevisiae deletion strains, locus YHR030C, strain SLT2, stronger effect = lower value
[3] = S. cerevisiae deletion strains, locus YHR079C, strain IRE1, stronger effect = lower value
[4] = S. cerevisiae deletion strains, locus YJL095W, strain BCK1, stronger effect = lower value
[5] = S. cerevisiae deletion strains, locus YJR066W, strain TOR1, stronger effect = lower value
[6] = S. cerevisiae deletion strains, locus YLR113W, strain HOG1, stronger effect = lower value
[7] = S. cerevisiae deletion strains, locus YNL183C, strain NPR1, stronger effect = lower value
[8] = S. cerevisiae deletion strains, locus YOR231W, strain MKK1, stronger effect = lower value
[9] = S. cerevisiae deletion strains, locus YPL256C, strain CLN2, stronger effect = lower value
[10] = S. cerevisiae deletion strains, locus YDR150W, strain NUM1, stronger effect = lower value
[11] = S. cerevisiae deletion strains, locus YMR307W, strain GAS1, stronger effect = lower value
[12] = S. cerevisiae deletion strains, locus YNL153C, strain GIM3, stronger effect = lower value
[13] = S. cerevisiae deletion strains, locus YNL322C, strain KRE1, stronger effect = lower value
[14] = S. cerevisiae deletion strains, locus YPL241C, strain CIN2, stronger effect = lower value

## O=C1C(Cl)=C(Oc2cc(Cl)c(Cl)cc2Cl)C(=O)c2ccccc21
S. cerevisiae deletion strains, locus YAR019C, strain CDC15, stronger effect = lower value
  normalized growth: 0.215 (active)
S. cerevisiae deletion strains, locus YBR136W, strain MEC1, stronger effect = lower value
  normalized growth: 0.516 (active)
S. cerevisiae deletion strains, locus YDL017W, strain CDC7, stronger effect = lower value
  normalized growth: 0.912
S. cerevisiae deletion strains, locus YDL028C, strain MPS1, stronger effect = lower value
  normalized growth: 0.936
[1]
  normalized growth: 0.524 (active)
S. cerevisiae deletion strains, locus YDL132W, strain cdc53, stronger effect = lower value
  normalized growth: 0.41 (active)
S. cerevisiae deletion strains, locus YDL214C, strain PRR2, stronger effect = lower value
  normalized growth: 0.114 (active)
S. cerevisiae deletion strains, locus YDR052C, strain DBF4, stronger effect = lower value
  normalized growth: 0.546 (active)
S. cerevisiae deletion strains, locus YDR054C, strain cdc34, stronger effect = lower value
  normalized growth: 0.133 (active)
S. cerevisiae deletion strains, locus YDR477W, strain SNF1, stronger effect = lower value
  normalized growth: 0.125 (active)
S. cerevisiae deletion strains, locus YER123W, strain YCK3, stronger effect = lower value
  normalized growth: 0.122 (active)
S. cerevisiae deletion strains, locus YER133W, strain GLC7, stronger effect = lower value
  normalized growth: 0.126 (active)
S. cerevisiae deletion strains, locus YFL009W, strain cdc4, stronger effect = lower value
  normalized growth: 0.922
S. cerevisiae deletion strains, locus YFL029C, strain CAK1, stronger effect = lower value
  normalized growth: 0.236 (active)
S. cerevisiae deletion strains, locus YFR003C, strain YPI1, stronger effect = lower value
  normalized growth: 0.941
S. cerevisiae deletion strains, locus YFR019W, strain FAB1, stronger effect = lower value
  normalized growth: 0.104 (active)
S. cerevisiae deletion strains, locus YFR028C, strain CDC14, stronger effect = lower value
  normalized growth: 0.149 (active)
S. cerevisiae deletion strains, locus YGR040W, strain KSS1, stronger effect = lower value
  normalized growth: 0.14 (active)
S. cerevisiae deletion strains, locus YGR052W, strain FMP48, stronger effect = lower value
  normalized growth: 0.126 (active)
S. cerevisiae deletion strains, locus YGR092W, strain DBF2, stronger effect = lower value
  normalized growth: 0.352 (active)
[2]
  normalized growth: 0.122 (active)
[3]
  normalized growth: 0.333 (active)
S. cerevisiae deletion strains, locus YHR082C, strain KSP1, stronger effect = lower value
  normalized growth: 0.148 (active)
S. cerevisiae deletion strains, locus YHR205W, strain SCH9, stronger effect = lower value
  normalized growth: 0.125 (active)
S. cerevisiae deletion strains, locus YIL147C, strain SLN1, stronger effect = lower value
  normalized growth: 0.938
[4]
  normalized growth: 0.114 (active)
S. cerevisiae deletion strains, locus YJL128C, strain PBS2, stronger effect = lower value
  normalized growth: 0.11 (active)
S. cerevisiae deletion strains, locus YJL157C, strain FAR1, stronger effect = lower value
  normalized growth: 0.303 (active)
S. cerevisiae deletion strains, locus YJR016C, strain ILV3, stronger effect = lower value
  normalized growth: 0.917
S. cerevisiae deletion strains, locus YJR066W, strain TOR1 (second series), stronger effect = lower value
  normalized growth: 0.119 (active)
[5]
  normalized growth: 0.12 (active)
S. cerevisiae deletion strains, locus YKL048C, strain ELM1, stronger effect = lower value
  normalized growth: 0.658 (active)
S. cerevisiae deletion strains, locus YKL067W, strain YNK1, stronger effect = lower value
  normalized growth: 0.32 (active)
S. cerevisiae deletion strains, locus YKL101W, strain HSL1, stronger effect = lower value
  normalized growth: 0.38 (active)
S. cerevisiae deletion strains, locus YKL193C, strain SDS22, stronger effect = lower value
  normalized growth: 0.174 (active)
S. cerevisiae deletion strains, locus YKL203C, strain TOR2, stronger effect = lower value
  normalized growth: 0.13 (active)
[6]
  normalized growth: 0.171 (active)
S. cerevisiae deletion strains, locus YLR133W, strain CKI1, stronger effect = lower value
  normalized growth: 0.294 (active)
S. cerevisiae deletion strains, locus YLR403W, strain SFP1, stronger effect = lower value
  normalized growth: 0.197 (active)
S. cerevisiae deletion strains, locus YML070W, strain DAK1, stronger effect = lower value
  normalized growth: 0.105 (active)
S. cerevisiae deletion strains, locus YMR001C, strain CDC5, stronger effect = lower value
  normalized growth: 0.11 (active)
S. cerevisiae deletion strains, locus YMR205C, strain PFK2 (second series), stronger effect = lower value
  normalized growth: 0.538 (active)
S. cerevisiae deletion strains, locus YMR277W, strain FCP1, stronger effect = lower value
  normalized growth: 0.117 (active)
S. cerevisiae deletion strains, locus YNL006W, strain LST8, stronger effect = lower value
  normalized growth: 0.95
S. cerevisiae deletion strains, locus YNL020C, strain ARK1, stronger effect = lower value
  normalized growth: 0.555 (active)
[7]
  normalized growth: 0.128 (active)
S. cerevisiae deletion strains, locus YNL207W, strain RIO2, stronger effect = lower value
  normalized growth: 0.537 (active)
S. cerevisiae deletion strains, locus YNL222W, strain SSU72, stronger effect = lower value
  normalized growth: 0.522 (active)
S. cerevisiae deletion strains, locus YNL307C, strain MCK1 (second series), stronger effect = lower value
  normalized growth: 0.246 (active)
S. cerevisiae deletion strains, locus YOL078W, strain AVO1, stronger effect = lower value
  normalized growth: 0.161 (active)
S. cerevisiae deletion strains, locus YOL136C, strain PFK27, stronger effect = lower value
  normalized growth: 0.11 (active)
S. cerevisiae deletion strains, locus YOR061W, strain CKA2, stronger effect = lower value
  normalized growth: 0.519 (active)
S. cerevisiae deletion strains, locus YOR119C, strain RIO1, stronger effect = lower value
  normalized growth: 0.118 (active)
[8]
  normalized growth: 0.294 (active)
S. cerevisiae deletion strains, locus YOR329C, strain SCD5, stronger effect = lower value
  normalized growth: 0.94
S. cerevisiae deletion strains, locus YPL031C, strain PHO85, stronger effect = lower value
  normalized growth: 0.225 (active)
S. cerevisiae deletion strains, locus YPL153C, strain RAD53, stronger effect = lower value
  normalized growth: 0.318 (active)
S. cerevisiae deletion strains, locus YPL204W, strain HRR25, stronger effect = lower value
  normalized growth: 0.327 (active)
S. cerevisiae deletion strains, locus YPL209C, strain IPL1, stronger effect = lower value
  normalized growth: 0.581 (active)
[9]
  normalized growth: 0.183 (active)
S. cerevisiae deletion strains, locus YPR025C, strain CCL1, stronger effect = lower value
  normalized growth: 0.543 (active)
S. cerevisiae deletion strains, locus YPR111W, strain DBF20, stronger effect = lower value
  normalized growth: 0.897
S. cerevisiae deletion strains, strain TSCII, stronger effect = lower value
  normalized growth: 0.345 (active)

## O=C1CC(Nc2ccccc2)C=C1Nc1ccccc1 (centres undefined)
S. cerevisiae deletion strains, locus YAL013W, strain DEP1, stronger effect = lower value
  normalized growth: 1.01
S. cerevisiae deletion strains, locus YBR229C, strain ROT2, stronger effect = lower value
  normalized growth: 1.03
S. cerevisiae deletion strains, locus YCL061C, strain MRC1, stronger effect = lower value
  normalized growth: 1.01
[1]
  normalized growth: 1.01
S. cerevisiae deletion strains, locus YDL134C, strain PPH21, stronger effect = lower value
  normalized growth: 1.02
[10]
  normalized growth: 1.02
S. cerevisiae deletion strains, locus YEL061C, strain CIN8, stronger effect = lower value
  normalized growth: 1.01
S. cerevisiae deletion strains, locus YGR078C, strain PAC10, stronger effect = lower value
  normalized growth: 1.01
[2]
  normalized growth: 1.01
S. cerevisiae deletion strains, locus YHR087W, strain rtc3, stronger effect = lower value
  normalized growth: 1.02
S. cerevisiae deletion strains, locus YJR043C, strain POL32, stronger effect = lower value
  normalized growth: 1.01
S. cerevisiae deletion strains, locus YJR075W, strain HOC1, stronger effect = lower value
  normalized growth: 1.03
S. cerevisiae deletion strains, locus YKL190W, strain CNB1, stronger effect = lower value
  normalized growth: 1.02
S. cerevisiae deletion strains, locus YLR039C, strain RIC1, stronger effect = lower value
  normalized growth: 0.977
S. cerevisiae deletion strains, locus YLR058C, strain SHM2 (second series), stronger effect = lower value
  normalized growth: 1.03
S. cerevisiae deletion strains, locus YLR085C, strain ARP6, stronger effect = lower value
  normalized growth: 0.968
S. cerevisiae deletion strains, locus YLR262C, strain YPT6, stronger effect = lower value
  normalized growth: 1.02
S. cerevisiae deletion strains, locus YML094W, strain GIM5, stronger effect = lower value
  normalized growth: 1.01
S. cerevisiae deletion strains, locus YMR219W, strain ESC1, stronger effect = lower value
  normalized growth: 1.03
S. cerevisiae deletion strains, locus YMR263W, strain SAP30, stronger effect = lower value
  normalized growth: 1
[11]
  normalized growth: 1.02
[12]
  normalized growth: 1
S. cerevisiae deletion strains, locus YNL298W, strain CLA4 (second series), stronger effect = lower value
  normalized growth: 0.979
[13]
  normalized growth: 1.01
S. cerevisiae deletion strains, locus YNR030W, strain Alg12, stronger effect = lower value
  normalized growth: 1.01
S. cerevisiae deletion strains, locus YPL055C, strain LGE1, stronger effect = lower value
  normalized growth: 1.09
[14]
  normalized growth: 0.998
S. cerevisiae deletion strains, locus YPR135W, strain CTF4, stronger effect = lower value
  normalized growth: 0.966
S. cerevisiae strains, strain wild type, stronger effect = lower value
  normalized growth: 1.02

## NC(=O)OCC(COC(N)=O)c1ccccc1
S. cerevisiae deletion strains, locus YAL040C, strain CLN3, stronger effect = lower value
  normalized growth: 1.03
S. cerevisiae deletion strains, locus YCL061C, strain MRC1 (second series), stronger effect = lower value
  normalized growth: 1.01
[10]
  normalized growth: 1
S. cerevisiae deletion strains, locus YDR363W, strain ESC2, stronger effect = lower value
  normalized growth: 1
S. cerevisiae deletion strains, locus YER002W, strain NOP16, stronger effect = lower value
  normalized growth: 0.999
S. cerevisiae deletion strains, locus YGR229C, strain SMI1, stronger effect = lower value
  normalized growth: 0.991
[2]
  normalized growth: 0.975
[3]
  normalized growth: 0.991
[4]
  normalized growth: 0.959
[5]
  normalized growth: 0.932
[6]
  normalized growth: 0.99
[11]
  normalized growth: 0.985
[12]
  normalized growth: 1.04
S. cerevisiae deletion strains, locus YNL175C, strain NOP13, stronger effect = lower value
  normalized growth: 0.999
[7]
  normalized growth: 0.945
S. cerevisiae deletion strains, locus YNL197C, strain WHI3, stronger effect = lower value
  normalized growth: 1
S. cerevisiae deletion strains, locus YNL224C, strain SQS1, stronger effect = lower value
  normalized growth: 1.03
[13]
  normalized growth: 1.02
S. cerevisiae deletion strains, locus YOR083W, strain WHI5 (second series), stronger effect = lower value
  normalized growth: 1.02
[8]
  normalized growth: 0.976
[14]
  normalized growth: 1.01
[9]
  normalized growth: 0.976
